This note sets out measurements from the supplement of paper PMC10849652.

Targets with a hit are over-represented here; the source holds about 8,800 in all. About 0.5% of all pairs of compound and target were hits.

Chain of UniProt Q96LJ8 (Q96LJ8 whole entry, looked up): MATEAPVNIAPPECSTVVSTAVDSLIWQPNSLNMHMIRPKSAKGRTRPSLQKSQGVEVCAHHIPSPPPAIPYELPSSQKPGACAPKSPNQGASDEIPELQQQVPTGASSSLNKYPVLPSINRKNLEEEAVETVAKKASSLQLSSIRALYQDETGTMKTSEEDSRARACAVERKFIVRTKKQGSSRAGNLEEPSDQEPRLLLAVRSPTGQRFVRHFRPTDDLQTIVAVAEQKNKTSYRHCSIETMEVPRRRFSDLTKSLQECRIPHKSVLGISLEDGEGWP
Chain of UniProt Q9Y5Z9 (Q9Y5Z9 whole entry, looked up): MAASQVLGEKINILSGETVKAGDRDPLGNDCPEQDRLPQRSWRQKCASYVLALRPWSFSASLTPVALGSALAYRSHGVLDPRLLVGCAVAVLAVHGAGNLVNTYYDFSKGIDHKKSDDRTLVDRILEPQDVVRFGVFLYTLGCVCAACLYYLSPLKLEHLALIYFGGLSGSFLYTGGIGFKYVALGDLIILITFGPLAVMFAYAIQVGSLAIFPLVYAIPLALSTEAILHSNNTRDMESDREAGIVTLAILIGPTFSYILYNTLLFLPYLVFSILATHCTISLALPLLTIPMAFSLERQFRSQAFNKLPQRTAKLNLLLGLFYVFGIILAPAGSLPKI
Chain of UniProt O95271 (O95271 whole entry, looked up): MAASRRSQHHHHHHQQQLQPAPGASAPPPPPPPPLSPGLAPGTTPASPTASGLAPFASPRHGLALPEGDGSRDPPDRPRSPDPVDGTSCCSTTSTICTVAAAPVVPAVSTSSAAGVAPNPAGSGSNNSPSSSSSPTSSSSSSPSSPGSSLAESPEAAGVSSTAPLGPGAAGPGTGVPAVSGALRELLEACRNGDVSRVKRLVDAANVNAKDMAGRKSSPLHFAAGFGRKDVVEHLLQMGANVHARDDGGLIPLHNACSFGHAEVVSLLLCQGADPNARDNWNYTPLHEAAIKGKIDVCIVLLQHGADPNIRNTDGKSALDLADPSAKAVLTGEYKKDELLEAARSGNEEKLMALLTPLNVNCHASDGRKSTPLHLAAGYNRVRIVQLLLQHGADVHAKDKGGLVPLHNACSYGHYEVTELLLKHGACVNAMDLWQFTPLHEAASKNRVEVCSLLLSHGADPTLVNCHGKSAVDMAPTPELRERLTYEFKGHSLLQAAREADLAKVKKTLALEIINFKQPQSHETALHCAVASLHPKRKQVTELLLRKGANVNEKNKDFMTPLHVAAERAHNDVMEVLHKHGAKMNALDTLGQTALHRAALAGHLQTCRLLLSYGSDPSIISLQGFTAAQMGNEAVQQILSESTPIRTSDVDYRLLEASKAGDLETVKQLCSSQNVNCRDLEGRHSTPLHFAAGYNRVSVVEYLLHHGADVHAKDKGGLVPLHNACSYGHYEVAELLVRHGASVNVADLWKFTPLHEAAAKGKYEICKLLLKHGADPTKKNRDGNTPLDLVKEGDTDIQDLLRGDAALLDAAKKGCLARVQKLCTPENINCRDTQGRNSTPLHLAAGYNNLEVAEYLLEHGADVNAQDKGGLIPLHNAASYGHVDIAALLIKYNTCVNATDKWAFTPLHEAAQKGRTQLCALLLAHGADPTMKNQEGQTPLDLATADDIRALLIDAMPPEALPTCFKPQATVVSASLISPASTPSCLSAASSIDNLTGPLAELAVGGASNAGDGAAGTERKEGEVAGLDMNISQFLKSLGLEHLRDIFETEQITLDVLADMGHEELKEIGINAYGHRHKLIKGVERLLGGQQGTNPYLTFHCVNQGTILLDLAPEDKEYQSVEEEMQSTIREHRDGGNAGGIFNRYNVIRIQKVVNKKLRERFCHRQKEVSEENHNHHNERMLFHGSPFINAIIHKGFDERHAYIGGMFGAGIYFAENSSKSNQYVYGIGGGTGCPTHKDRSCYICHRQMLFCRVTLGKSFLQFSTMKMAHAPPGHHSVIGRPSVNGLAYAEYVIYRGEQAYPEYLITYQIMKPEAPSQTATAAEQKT
Chain of UniProt Q14CS0 (Q14CS0 whole entry, looked up): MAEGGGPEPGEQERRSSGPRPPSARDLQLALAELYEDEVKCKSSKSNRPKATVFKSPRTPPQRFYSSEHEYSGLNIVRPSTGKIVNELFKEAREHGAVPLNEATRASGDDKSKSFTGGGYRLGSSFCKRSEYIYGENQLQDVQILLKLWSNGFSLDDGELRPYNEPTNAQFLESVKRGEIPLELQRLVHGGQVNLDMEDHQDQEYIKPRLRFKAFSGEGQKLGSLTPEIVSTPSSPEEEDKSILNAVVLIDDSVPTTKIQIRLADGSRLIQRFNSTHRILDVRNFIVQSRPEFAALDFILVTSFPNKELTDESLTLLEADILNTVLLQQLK
Chain of UniProt Q04726 (Q04726 whole entry, looked up): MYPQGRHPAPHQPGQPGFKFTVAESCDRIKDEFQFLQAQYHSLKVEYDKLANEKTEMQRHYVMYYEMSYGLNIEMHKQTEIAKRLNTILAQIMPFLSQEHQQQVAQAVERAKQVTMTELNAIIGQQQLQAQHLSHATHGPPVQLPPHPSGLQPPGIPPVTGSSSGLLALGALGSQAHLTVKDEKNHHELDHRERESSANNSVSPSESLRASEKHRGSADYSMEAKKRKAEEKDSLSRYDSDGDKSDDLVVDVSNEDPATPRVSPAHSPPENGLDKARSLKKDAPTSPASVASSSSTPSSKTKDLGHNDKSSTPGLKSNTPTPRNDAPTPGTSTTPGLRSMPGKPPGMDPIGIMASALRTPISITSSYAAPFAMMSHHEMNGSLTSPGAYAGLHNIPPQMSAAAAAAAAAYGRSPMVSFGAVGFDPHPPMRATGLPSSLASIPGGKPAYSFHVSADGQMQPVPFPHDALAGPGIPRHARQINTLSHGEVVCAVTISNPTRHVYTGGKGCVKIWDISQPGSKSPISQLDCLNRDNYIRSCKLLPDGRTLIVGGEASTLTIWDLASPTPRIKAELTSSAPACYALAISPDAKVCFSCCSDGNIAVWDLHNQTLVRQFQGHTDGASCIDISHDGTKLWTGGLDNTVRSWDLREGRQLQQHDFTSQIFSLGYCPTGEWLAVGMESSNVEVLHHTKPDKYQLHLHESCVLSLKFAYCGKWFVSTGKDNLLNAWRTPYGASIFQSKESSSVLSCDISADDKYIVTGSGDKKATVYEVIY
Chain of UniProt P21580 (P21580 whole entry, looked up): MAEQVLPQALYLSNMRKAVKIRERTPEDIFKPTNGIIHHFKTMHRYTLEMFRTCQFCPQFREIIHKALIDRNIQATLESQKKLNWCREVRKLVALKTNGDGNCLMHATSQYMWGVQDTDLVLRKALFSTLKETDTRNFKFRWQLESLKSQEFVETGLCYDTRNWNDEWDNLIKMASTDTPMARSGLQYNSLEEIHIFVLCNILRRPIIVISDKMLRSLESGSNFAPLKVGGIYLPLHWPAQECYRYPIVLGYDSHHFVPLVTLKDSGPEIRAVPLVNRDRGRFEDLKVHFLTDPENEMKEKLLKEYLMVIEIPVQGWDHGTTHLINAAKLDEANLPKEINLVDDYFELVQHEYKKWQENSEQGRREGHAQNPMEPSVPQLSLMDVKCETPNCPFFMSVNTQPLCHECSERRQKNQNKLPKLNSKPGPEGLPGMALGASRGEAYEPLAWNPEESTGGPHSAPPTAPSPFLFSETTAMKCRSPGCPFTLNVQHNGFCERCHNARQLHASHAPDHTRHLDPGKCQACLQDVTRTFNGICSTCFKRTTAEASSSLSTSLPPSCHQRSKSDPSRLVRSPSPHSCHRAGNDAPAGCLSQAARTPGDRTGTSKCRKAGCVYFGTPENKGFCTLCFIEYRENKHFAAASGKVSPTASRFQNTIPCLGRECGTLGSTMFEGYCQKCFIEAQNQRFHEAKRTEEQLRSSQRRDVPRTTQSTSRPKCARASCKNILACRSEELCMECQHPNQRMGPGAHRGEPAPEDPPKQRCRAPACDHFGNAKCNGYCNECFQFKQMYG
Chain of UniProt P06753 (P06753 whole entry, looked up): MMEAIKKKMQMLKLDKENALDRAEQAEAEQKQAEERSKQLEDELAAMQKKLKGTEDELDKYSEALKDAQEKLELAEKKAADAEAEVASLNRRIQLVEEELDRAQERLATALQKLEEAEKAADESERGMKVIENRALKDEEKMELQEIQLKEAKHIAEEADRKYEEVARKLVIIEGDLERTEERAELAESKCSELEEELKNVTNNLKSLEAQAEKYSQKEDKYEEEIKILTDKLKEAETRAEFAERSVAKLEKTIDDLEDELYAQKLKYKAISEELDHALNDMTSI
Chain of UniProt P04350 (P04350 whole entry, looked up): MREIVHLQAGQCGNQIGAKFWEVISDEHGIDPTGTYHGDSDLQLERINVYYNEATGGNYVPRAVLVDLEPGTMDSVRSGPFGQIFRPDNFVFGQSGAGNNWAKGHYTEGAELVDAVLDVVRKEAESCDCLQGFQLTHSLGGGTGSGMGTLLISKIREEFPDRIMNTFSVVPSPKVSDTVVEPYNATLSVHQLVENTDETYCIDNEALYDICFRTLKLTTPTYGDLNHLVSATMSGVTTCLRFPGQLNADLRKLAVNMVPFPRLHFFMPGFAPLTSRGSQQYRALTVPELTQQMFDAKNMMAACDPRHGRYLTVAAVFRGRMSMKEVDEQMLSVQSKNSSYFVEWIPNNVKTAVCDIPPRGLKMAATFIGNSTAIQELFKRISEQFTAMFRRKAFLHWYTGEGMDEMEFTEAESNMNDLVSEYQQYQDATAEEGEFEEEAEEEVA
Chain of UniProt A6NHL2 (A6NHL2 whole entry, looked up): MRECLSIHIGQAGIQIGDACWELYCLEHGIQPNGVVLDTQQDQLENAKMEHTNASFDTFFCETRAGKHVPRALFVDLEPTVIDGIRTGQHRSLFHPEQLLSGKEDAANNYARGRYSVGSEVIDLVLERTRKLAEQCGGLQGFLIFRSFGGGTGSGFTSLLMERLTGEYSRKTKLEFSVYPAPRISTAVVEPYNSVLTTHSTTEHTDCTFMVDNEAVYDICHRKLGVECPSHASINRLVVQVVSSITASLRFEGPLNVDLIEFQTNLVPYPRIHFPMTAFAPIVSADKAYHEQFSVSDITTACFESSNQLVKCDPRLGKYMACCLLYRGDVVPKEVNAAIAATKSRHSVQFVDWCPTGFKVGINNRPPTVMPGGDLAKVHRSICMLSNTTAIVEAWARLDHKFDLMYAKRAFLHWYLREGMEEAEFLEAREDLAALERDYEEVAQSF

Compound in the first experiment: CNc1nc(-c2ccc3c(N)n[nH]c3c2)cc(N2C[C@@H](C(=O)NC3CCCCC3)CC[C@H]2C)n1
Put plainly: log2 fold change, soluble protein after heating vs DMSO (PISA); higher = thermal stabilisation; K562 lysate, 10 uM; active = over 0.2 and 3.5 SD of the protein, either way, in both replicates (recomputed). The gist of the method:
(§1)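 Values give the log-two fold change in thermal stability against solvent controls, from duplicates. Crude K562 extract at 1 mg/mL protein, made by dounce homogenisation in PBS pH 7.4 with 1 mM MgCl2, was treated with 10 μM compound for 30 min. After 3 min heating across 48°C-58°C, aliquots were pooled, adjusted to 0.5% NP-40 at 4°C and centrifuged at 21,000xg for 90 min. The supernatant was measured by TMTpro 16plex LC-MS/MS with channel sums equalised.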
As for UBIAD1 (UniProt Q9Y5Z9), the log2 fold change is 0.157 (inactive).
On the same count and under the same terms, the value for TK1 (UniProt K7ERV3) was 0.121 (inactive); that for U2AF1L5 (UniProt P0DN76) was -0.023 (inactive).
Still for that read-out and setting: the value for TUBB4A (UniProt P04350) was 0.051 (inactive); that for TUBGCP5 (UniProt Q96RT8) was -0.055 (inactive); that for UBXN10 (UniProt Q96LJ8) was 0.019 (inactive).
On the same count and under the same terms, next, UBXN2B (UniProt Q14CS0): -0.018 (inactive); UCHL5 (UniProt Q5LJA9): -0.156 (inactive); TNFAIP3 (UniProt P21580): -0.009 (inactive).
For TRPM4 (UniProt Q8TD43), the log2 fold change was 0.14 (inactive).
Same read-out and setting: the value for TMEM164 (UniProt Q5U3C3) was 0.333 (inactive).
Same read-out and setting: the value for TPM3 isoform 3 (UniProt P06753) was -0.137 (inactive).
Same read-out and setting: next, TXNIP (UniProt Q9H3M7): 0.046 (inactive); TNKS (UniProt O95271): -0.031 (inactive).
TJP1 (UniProt G3V1L9): the log2 fold change is 0.119 (inactive).
Same read-out and setting: next, TSPAN3 (UniProt O60637): 0.091 (inactive); TPM1 isoform 4 (UniProt P09493): -0.12 (inactive); TBC1D20 isoform 3 (UniProt Q96BZ9): 0.109 (inactive).
With UBL5 (UniProt Q9BZL1), the log2 fold change was -0.045 (inactive).
The same measure, in the same setting: next, TUBAL3 (UniProt A6NHL2): 0.039 (inactive).
Same read-out and setting: next, TLE3 isoform 5 (UniProt Q04726): 0.011 (inactive).

Compound in the next experiment: COC(=O)N[C@@H](C)CNc1nccc(-c2cn(C(C)C)nc2-c2cc(Cl)cc(NS(C)(=O)=O)c2F)n1 [encorafenib]
Described as above. An outline of the steps: as §1
For TMEM132A isoform 2 (UniProt Q24JP5), the log2 fold change is -0.064 (inactive).
On the same count and under the same terms, the value for UBIAD1 (UniProt Q9Y5Z9) was 0.067 (inactive).
Consider TMEM161B (UniProt Q8NDZ6), for which the log2 fold change was 0.047 (inactive).
TK1 (UniProt K7ERV3): the log2 fold change is -0.199 (inactive).
Take U2AF1L5 (UniProt P0DN76): the log2 fold change was -0.101 (inactive).
With TUBB4A (UniProt P04350), the log2 fold change is -0.027 (inactive).
The same measure, in the same setting: the value for TM2D3 (UniProt Q9BRN9) was -0.116 (inactive).
Still for that read-out and setting: next, TUBGCP5 (UniProt Q96RT8): 0.179 (inactive); UBXN10 (UniProt Q96LJ8): 0.045 (inactive).
Same read-out and setting: next, UBXN2B (UniProt Q14CS0): -0.037 (inactive); UCHL5 (UniProt Q5LJA9): 0.007 (inactive); TNFAIP3 (UniProt P21580): 0.276 (active).
For the target TUBB6 (UniProt K7ES63), the log2 fold change was 0.024 (inactive).
Take TFAP4 (UniProt Q01664): the log2 fold change is 0.156 (inactive).
Regarding TMEM164 (UniProt Q5U3C3), the log2 fold change was -0.107 (inactive).
Same read-out and setting: next, TTLL12 (UniProt V9GY16): -0.174 (inactive); TPM3 isoform 3 (UniProt P06753): -0.014 (inactive).
Turning to TXNIP (UniProt Q9H3M7), the log2 fold change is 0.011 (inactive).
As for TMSB4X (UniProt P62328), the log2 fold change is 0.043 (inactive).
For the target TNKS (UniProt O95271), the log2 fold change was -0.078 (inactive).
On to TSPAN3 (UniProt O60637), for which the log2 fold change was -0.015 (inactive).
Same read-out and setting: next, TMEM167B (UniProt Q9NRX6): 0.026 (inactive); TFPI (UniProt P10646): 0.072 (inactive).
On the same count and under the same terms, next, TPM1 isoform 4 (UniProt P09493): 0.02 (inactive).
In the case of TBC1D20 isoform 3 (UniProt Q96BZ9), the log2 fold change was 0.037 (inactive).
Still for that read-out and setting: the value for UBL5 (UniProt Q9BZL1) was -0.012 (inactive); that for TUBAL3 (UniProt A6NHL2) was 0.03 (inactive); that for TUBB4A (UniProt M0QYM7) was 0.009 (inactive).
As for TMEM177 (UniProt Q53S58), the log2 fold change was 0.019 (inactive).
On the same count and under the same terms, the value for TLE3 isoform 5 (UniProt Q04726) was -0.02 (inactive).
